Rows were chosen to be rich in hits. Some 7.5% of all compounds tested hit in one or more screens of this group.
KinaseGlo FLuc – counter-screen: inhibitors of Kinase-Glo firefly luciferase | Q27757 | Kinase-Glo luciferase, ATP luminescence, 8 min | Potency, µM (doses to about 38.3 µM), without a hit: at the highest dose activity change, negative = inhibition, hits mostly inhibitors | 200,000 compounds, 0.28% hits; also: % is scaled to controls: 0 for no effect and ±100 for the full control effect; nearly all actives have a fitted effect of over 60% in size
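Recombinant Kinase-Glo luciferase, 10 uM ATP (linear range), luciferin; imidazole pH 7.2 / KCl / MgCl2 / Tween / BSA buffer; 8 min RT; luminescence.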
SMN2 splice enh – enhancers of SMN2 splice variant expression; HEK293 SMN2-luciferase splicing reporter, luminescence, 30-36 h; Potency, µM (titrated, usually from 46.1 µM), without a hit: at the highest dose activity change, positive = activation, actives largely listed as activators; 210,000 compounds, 2.8% hits; AID 1458; also: % of control where 0% means no effect; nearly all actives have a fitted effect of over 55% in size
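qHTS luciferase splicing reporter: luminescence rises when SMN2 exon 7 is included in transfected HEK293 cells. Compound exposure lasted 30-36 h at 37C, with 4.5 mM final sodium butyrate as control, followed by a ONE-Glo read.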
FLuc modulator – counter-screen for miR-21 project: firefly luciferase inhibitors or activators; AID 588342; Potency, µM (highest dose often 57.5 µM), without a hit: at the top dose activity change, negative = inhibition, usual class: inhibitors; 360,000 compounds, 6.9% hits; P08659; purified FLuc, Km substrates, luminescence inhibition;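 also: plate controls were vehicle for no effect and reference inhibitor for full effect; nearly all actives have a fitted effect of over 55% in size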
Target sequence (P08659 whole entry, looked up): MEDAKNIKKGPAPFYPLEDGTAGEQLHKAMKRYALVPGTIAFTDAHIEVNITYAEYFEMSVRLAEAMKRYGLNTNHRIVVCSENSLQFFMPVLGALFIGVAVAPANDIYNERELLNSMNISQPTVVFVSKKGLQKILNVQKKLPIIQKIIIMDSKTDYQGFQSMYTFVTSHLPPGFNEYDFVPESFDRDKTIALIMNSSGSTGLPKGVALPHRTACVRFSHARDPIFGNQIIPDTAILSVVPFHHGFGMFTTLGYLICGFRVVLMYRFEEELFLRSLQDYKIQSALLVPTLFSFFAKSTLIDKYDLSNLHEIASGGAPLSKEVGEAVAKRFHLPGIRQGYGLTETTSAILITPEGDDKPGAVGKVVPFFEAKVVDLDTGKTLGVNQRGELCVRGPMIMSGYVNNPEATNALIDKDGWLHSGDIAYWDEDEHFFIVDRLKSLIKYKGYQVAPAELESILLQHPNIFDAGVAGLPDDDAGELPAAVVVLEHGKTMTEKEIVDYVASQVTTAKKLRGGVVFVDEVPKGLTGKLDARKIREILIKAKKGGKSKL
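Purified P. pyralis luciferase (10nM final) with 10uM D-luciferin and 10uM ATP (Km levels) in 50mM Tris acetate pH 7.5, 10mM Mg acetate, 0.01% Tween-20, 0.05% BSA; qHTS 6-point titration, ~60 µM downward; luminescence read.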
Rab9 promoter act – activators of Rab9 promoter; Huh7 Rab9 promoter-luciferase reporter, luminescence, 24 h; Potency, µM (top dose mostly 9.22 µM), for inactives: top-dose activation, negative = inhibition, usual class: activators; 320,000 compounds, 2.8% hits; AID 485297; also: % of control where 0% means no effect; nearly all actives have a fitted effect of over 60% in size
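Cells were plated at 1500 per well in reduced-serum medium with 10% FBS and left 2 h. Compound in DMSO was then added for 24 h at 37 °C. Reporter signal was read by luminescence after 10 min with luciferase detection reagent.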
ELG1 genotox – inducers of genotoxicity in HEK293T ELG1-luciferase cells; HEK293T ELG1-luciferase reporter, luminescence, 16 h; Potency, µM (titrated, usually from 46 µM), inactives show at the top dose activity change, positive = activation, usual class: activators; 330,000 compounds, 1.3% hits; also: % of control where 0% means no effect; nearly all actives have a fitted effect of over 60% in size
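Genotoxicity was scored as increased ELG1-luciferase reporter signal, measured by ONE-Glo luminescence (30 min, room temperature). Compound or vehicle exposure of the HEK293T reporter cells lasted 16 hr at 37°C.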
NPC1 prom act – NPC1 promoter activation | Huh7 NPC1 promoter luciferase reporter, 24 h | Potency, µM (doses to about 9.22 µM), inactives show at the top dose activation, usual class: activators | 320,000 compounds, 2.4% hits | AID 485313; also: % of control where 0% means no effect; nearly all actives have a fitted effect of over 60% in size
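Luminescence read-out of NPC1 promoter-driven luciferase in stably transfected Huh7 cells; compounds delivered in DMSO and left 24 h at 37C, 5% CO2, qHTS titration format.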
* marks the source's active call; other numbers are inactive results; ? = inconclusive; · = no result shown; [ ] = another dose, or the depositor's remark. Calls follow the shape of the dose curve; as a rule, active = well fitted curve in the direction sought with a large enough effect; inconclusive = small, poorly fitted or top-dose-only effect, or another doubt; inactive = no such curve, though single readings can be large; an effect the other way counts as inactive or inconclusive. Potency is read from the fitted curve at half-maximal effect.

SMILES	KinaseGlo FLuc	SMN2 splice enh	FLuc modulator	Rab9 promoter act	ELG1 genotox	NPC1 prom act
O=c1[nH]c2ccc(NS(=O)(=O)c3ccc(F)cc3)cc2s1	·	·	-9%	·	·	·
CC(C)Cn1c(-c2cccs2)nc2nc3ccccc3nc21	-3%	-1%	?	2%	-8%	-1%
Cc1c(C)c2ccc(OCC(=O)Nc3nccs3)cc2oc1=O	·	·	0.95µM*	0.5µM*	1µM*	0.28µM*
COc1ccccc1NC(=O)CCNC(=O)c1ccc(C)cc1	·	·	1%	-1%	-2%	-1%
O/N=C\c1cnc(N2CCN(c3ccccc3)CC2)s1	·	·	17µM*	?	?	16%
COc1ccc(OCc2cc(C(=O)NC(C)Cc3cccnc3)no2)c(Cl)c1 (stereo not given)	·	·	13µM*	2%	2%	15%
Cc1ccc(C2=N/C(=C\N3CCCCC3)C(=O)O2)cc1	0%	?	5.4µM*	1.1µM*	4.1µM*	2.2µM*
COCCCNC(=O)Cn1cc(/C=C(\C#N)C(=O)NC2CC2)c2ccccc21	·	·	-1%	2%	-2%	-1%
COc1ccc(C(=O)Nc2cccc(C(C)=O)c2)cc1OC	-17%	14%	?	7%	18%	18%
CC1CCCCC1NC(=S)Nc1ccc(SC(F)F)cc1 (stereo not given)	-3%	?	21µM*	9%	-13%	5%
CCN(Cc1ccncc1)C(=O)c1cc(COc2ccc(OC)cc2Cl)on1	·	·	21µM*	2.8µM*	?	3.2µM*
Cc1ccccc1-n1c(C)cc(/C=N/Nc2ccc([N+](=O)[O-])cn2)c1C	-4%	23%	?	?	?	?
COc1ccc(CNc2ccc(C(=O)O)cc2)cc1	2%	1%	7.6µM*	23%	4%	25%
COc1ccc(-c2cc(C(=O)N3CCCCCC3)no2)cc1	·	·	1.9µM*	0.45µM*	4.6µM*	0.4µM*
Cc1ccc([N+](=O)[O-])cc1NC(=O)c1ccc2c(c1)OCO2	1%	-8%	-12%	-1%	-6%	0%
C/C(=N\Nc1ccc(F)cc1F)c1ccccc1O	1%	7%	19µM*	12%	?	2%
COc1ccc(C2=CC3=C(Br)C(=O)C(C)(OC(=O)CCc4ccccc4)C(=O)C3=CO2)cc1 (stereo not given)	-4%	1%	·	·	·	·
N/C(=N\OC(=O)COc1ccc(Br)cc1Cl)c1ccccn1	-11%	7.1µM*	1.5µM*	2.8µM*	2.6µM*	2.8µM*
O=c1c(NCc2ccccc2Cl)nccn1-c1ccccc1	·	·	-7%	·	·	·
O=C(Nc1ccc(N2CCOCC2)c(Cl)c1)c1ccccc1Cl	1%	·	27µM*	?	?	26%
O=C(Nc1nccs1)c1ccc(COc2ccccc2Br)o1	1%	-16%	19µM*	?	?	27%
Cc1cc2ncc(-c3cccc(Cl)c3)cn2n1	-5%	?	?	?	9%	?
Cc1cc(Cl)ccc1OCc1nc(-c2ccc(O)cc2)n[nH]1	7%	10%	11µM*	0%	-2%	-3%
CCn1cc(S(=O)(=O)c2cccc(Cl)c2)c(=O)c2cc(F)c(N3CCN(c4ccccc4)CC3)cc21	·	·	0%	·	·	·
CCOC(=O)c1ccc(N2CCOCC2)c(NC(=O)c2ccc3c(c2)OCO3)c1	·	·	0%	9%	1%	1%
O=C(Nc1ccc(N=Nc2ccccc2)cc1)c1cccc(Cl)c1	-1%	17%	-1%	0%	10%	5%
O=C(Oc1ccccc1)N1CCC2(CC1)CCN(c1ccccn1)CC2	0%	-64%	·	·	·	·
Cc1nc2ccc(NC(=O)NCCCO)cc2s1	4%	13µM*	2%[2.3 µM]	?	14%	?
Cc1ccc(-c2nn(-c3ccccc3)cc2/C=C/C(=O)OCC(=O)NC2CC2)o1	-1%	9%	-11%	2%	-2%	-6%

High-throughput results as filed in PubChem.
